Reference: article PMC4102417

Test system: murine 3T3 fibroblasts
Assay: primary screen, percent viability or growth; higher = less effect of the substance
Description: Similarly, for measuring the cytotoxicity concentration (CC50) for 3T3 fibroblast cells, cultures were incubated with drugs for 72 hours and developed using Alamar Blue (Alamar Biosciences Inc, Sacramento, CA) as previously described.

Compound	Mammalian (3T3) cell % growth at 10 uM [%]
C=C(C)[C@@H]1CC[C@]2(CO)CC[C@]3(C)[C@H](CC[C@@H]4[C@@]5(C)CC[C@H](O)C(C)(C)[C@@H]5CC[C@]43C)[C@@H]12	100
C=CC(C1=CC(=O)C(OC)=CC1=O)c1ccc(OC)cc1 (stereo not drawn)	1.2
OCCN1CCN(CCCN2c3ccccc3Sc3ccc(Cl)cc32)CC1	66.6
CSc1ccc2c(c1)N(CCC1CCCCN1C)c1ccccc1S2 (stereo not drawn)	45.7
CCCC(C(=O)OCCN(CC)CC)(c1ccccc1)c1ccccc1	100
COc1cc(O)c(C(=O)/C=C/c2ccc(O)c(OC)c2)c(OC)c1	10.2
Nc1ccn([C@@H]2O[C@H](CO)[C@@H](O)[C@@H]2O)c(=O)n1	48.4
O=C1C=CC(=O)c2c(O)cccc21	66.4
CC(=O)OC1CC2C(C)(C)C(O)CCC2(C)C2CCC3(C)C(c4ccoc4)OC(=O)C4OC43C12C (stereo not drawn)	76.3
CCCOc1ccc2nc(NC(=O)OC)[nH]c2c1	52.8
Oc1ccc(Cl)c2cccnc12	49.7
CCC1(O)CC2CN(CCc3c([nH]c4ccccc34)C(C(=O)OC)(c3cc4c(cc3OC)N(C)C3C(O)(C(=O)OC)C(OC(C)=O)C5(CC)C=CCN6CCC43C65)C2)C1.O=S(=O)(O)O (stereo not drawn)	36.2
Oc1ccc2c(c1)O[C@H](c1ccc(O)c(O)c1)[C@@H](O)C2	97.8
CCN(CC)Cc1cc(Nc2ccnc3cc(Cl)ccc23)ccc1O	24.4
CC(=O)Oc1cc2c(c(C)c1OC(C)=O)CC=C1C2(C)CCC2(C)C3CC(C)(C(=O)O)CCC3(C)CCC12C (stereo not drawn)	0.6
Clc1ccc(COC(Cn2ccnc2)c2ccc(Cl)cc2Cl)cc1 (stereo not drawn)	100
C[C@@H]1C[C@@H]([C@H](O)CC2CC(=O)NC(=O)C2)C(=O)[C@@H](C)C1	36.9
CC(=O)OC1CC2C(C)(C)C(=O)CCC2(C)C2CCC3(C)C(c4ccoc4)OC(=O)C4OC43C12C (stereo not drawn)	81.4
CN1CCN(CCCN2c3ccccc3Sc3ccc(C(F)(F)F)cc32)CC1	94.7
CN(C)CCC=C1c2ccccc2CCc2ccccc21	100
O=C(Nc1ccc([N+](=O)[O-])cc1Cl)c1cc(Cl)ccc1O	10.5
